Screening results (PubChem)
AHR activator = activators of human aryl hydrocarbon receptor; AHR-responsive luciferase reporter cells, luminescence; activation, % at 5 µM; actives 2.5% (n = 320,000); AID 2796; in the data active = activation above about 47%;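 also: 0% = vehicle wells and 100% = reference agonist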
Target sequence (P35869 whole entry, looked up): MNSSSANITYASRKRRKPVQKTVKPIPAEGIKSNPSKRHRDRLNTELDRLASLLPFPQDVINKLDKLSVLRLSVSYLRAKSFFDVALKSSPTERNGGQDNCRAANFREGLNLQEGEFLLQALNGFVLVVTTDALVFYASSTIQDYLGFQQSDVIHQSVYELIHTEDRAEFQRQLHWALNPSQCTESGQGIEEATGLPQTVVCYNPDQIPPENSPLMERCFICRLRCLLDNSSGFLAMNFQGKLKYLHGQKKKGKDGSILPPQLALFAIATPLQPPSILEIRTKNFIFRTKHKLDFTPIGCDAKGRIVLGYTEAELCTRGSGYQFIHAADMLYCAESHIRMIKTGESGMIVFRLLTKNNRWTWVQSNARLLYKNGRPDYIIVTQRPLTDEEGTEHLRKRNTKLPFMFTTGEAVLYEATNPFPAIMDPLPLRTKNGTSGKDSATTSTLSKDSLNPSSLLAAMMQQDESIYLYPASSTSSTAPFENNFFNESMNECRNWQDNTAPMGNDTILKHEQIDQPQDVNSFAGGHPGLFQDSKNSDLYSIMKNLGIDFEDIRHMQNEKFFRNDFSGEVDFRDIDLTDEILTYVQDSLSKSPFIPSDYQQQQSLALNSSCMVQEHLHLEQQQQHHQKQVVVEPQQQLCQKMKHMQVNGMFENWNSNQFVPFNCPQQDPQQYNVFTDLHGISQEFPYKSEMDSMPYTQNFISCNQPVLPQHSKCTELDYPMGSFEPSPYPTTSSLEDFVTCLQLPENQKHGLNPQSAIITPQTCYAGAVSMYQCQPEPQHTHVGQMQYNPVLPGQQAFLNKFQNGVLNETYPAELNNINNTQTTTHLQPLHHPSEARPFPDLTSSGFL
Mot1-301 SUMO = inhibitors of SUMOylation pathway: yeast Mot1-301 growth rescue; S. cerevisiae Mot1-301 growth rescue, ATP luminescence, 38.5C; percent above DMSO median, 100 means doubled; growth rescue, % at 18.8 µM; actives 1% (n = 320,000);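 active = every valid replicate shows activation above 250% relative to neutral control wells; inactive = the rest, any valid replicate at or below 250%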;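 also: OY570 slx delta 5 strain wells were the positive control but not used for scaling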
AI-2 QS modul = modulators of Vibrio harveyi AI-2 quorum sensing system | Vibrio harveyi JMH597 AI-2 luminescence/OD600 ratio, 9 h; active compounds read low; strain lacks LuxN and CqsS sensors; 0 = neutral-control median | actives 0.4% (n = 300,000) | activity change, % at 7.5 µM; in the data active = activity change below about -75%, passing the limit was not always enough;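 also: luminescence divided by OD600 gain over 9 h not by final OD600 alone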
H9c2 protect = myocardial damage modulation in H9c2 cells | H9c2 cardiomyocytes, H2O2 injury protection, ATPLite, 2 h | protection from H2O2 cell death, % at 20 µM | actives 0.63% (n = 360,000) | AID 588492;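 active = compounds giving at least 50% protection of heart cells from peroxide-induced death in the single-dose screen, raw or plate-pattern-corrected value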;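 also: 0% = DMSO wells with peroxide and 100% = DMSO wells without peroxide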
NR3A LBD binder = modulators (binders) of human NR3A ligand-binding domain. NR3A LBD differential scanning fluorimetry, Tm shift; 0% = protein alone, 100% = glycine-bound protein. Tm shift relative to glycine control, % at 25 µM. AID 1259313. actives 2.5% (n = 340,000);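 active = melting temperature shift of at least 10% of the positive control shift, at one fixed dose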
NTR1 ag = agonists of human neurotensin receptor NTR1 | P30989 | NTR1-U2OS beta-arrestin-GFP spot imaging, agonist mode | activation, % at 20 µM | actives 0.17% (n = 330,000);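 active = activation at or above 40% of the spot to cytoplasm intensity ratio, with at least 20 cells analyzed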;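 also: 0% = DMSO without peptide and 100% = 100 nM NTR1 peptide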
* hit, by the source's call; . = not tested or not shown; + = active, no number. A selection: hits, their analogues and other compounds. The true share with any hit is near 6.2%.

SMILES	AHR activator	Mot1-301 SUMO	AI-2 QS modul	H9c2 protect	NR3A LBD binder	NTR1 ag
Cc1ccc(C(=O)OCC(=O)Nc2ccc(N(C)C)cc2)cc1NC(=O)c1ccco1	1	-4	.	8	15*	1
CC(=O)Nc1ccc(O)c(-c2nc3ccccc3s2)c1	72*	13	10	-5	5	2
Cc1cccc(OCc2nc(-c3ccc(Br)o3)no2)c1	2	18	-78*	-4	3	1
Cc1cc(C(=O)Nc2cccc(O)c2)c(C)o1	11	13	11	-6	17*	0
COc1ccc(NC(=O)CN(Cc2ccco2)Cc2ccco2)cc1S(=O)(=O)N1CCCCC1	0	-7	.	2	4	1
CCOc1ccc2nc(N/C(N)=N/C(=S)Nc3cccc(OC)c3)nc(C)c2c1	2	-10	26	23	14*	1
Cc1ccc2nc(-c3ccc(NS(=O)(=O)c4ccccc4)cc3)sc2c1	11	201	25	-9	28*	18
CCN(CC)S(=O)(=O)c1cccc(NC(=O)COc2ncnc3sccc23)c1	2	-5	-17	-5	0	6
COc1ccc(NC(=O)c2cc3c(=O)n(C)c4ccccc4c3n2C)cc1OC	-9	2	1	50*	-2	0
CCc1ccc(CN2CCC(Oc3ccc(C(=O)N4CCCC4)cc3)CC2)cc1	-1	12	7	-3	3	-1
COc1ccc(C(=O)Nc2ccc(NC(=O)c3cccs3)c(OC)c2)cc1Cl	2	.	19	17	33*	4
Cc1[nH]n(C2=NCCS2)c(=O)c1N=Nc1cccc(C(F)(F)F)c1	27	13	61	62*	-4	10
CC(=O)N(C)/C=C1\Sc2ccccc2C1=O	9	100	17	9	14*	-1
O=C(CNC(=O)c1cccs1)N/N=C/c1ccc(O)cc1O	10	-10	20	36	6	0
CCNC(=O)/C(C#N)=C/c1c(N2CCN(c3ccc(OC)cc3)CC2)nc2c(C)cccn2c1=O	22	6	21	19	4	5
COc1cc(/C=C/c2nc3ccccc3c(=O)[nH]2)cc(Cl)c1O	4	30	.	1	27*	0
O=C(COc1ccccc1F)c1ccc(O)cc1O	-3	1	17	-2	1	-3
OC[C@@H]1CN(Cc2ccc(Cl)cc2)C[C@H](n2cnc3c(Nc4ccccc4)ncnc32)O1	.	.	.	20	.	.
O=C(C1CCN(S(=O)(=O)c2cnc[nH]2)CC1)N1CCN(c2ccc([N+](=O)[O-])cc2)CC1	0	9	15	0	1	0
COc1ccc(NCc2n[nH]c(=O)c3ccccc23)cc1	4	-5	17	76*	-5	-2
Nc1ccc2c(c1)Cc1cc(N)c(Cl)cc1-2	.	.	.	1	9	.
COc1ccc(-n2nnnc2S(=O)(=O)CC(=O)N2CCCCC2)cc1	1	486*	.	-13	1	27
C/C(=N\Nc1ccccc1)c1c(O)cc(C)oc1=O	14	324*	16	12	-1	-2
O=C(C1CCC(CNS(=O)(=O)c2cccc3cccnc23)CC1)N1CCCC1 (stereo not drawn)	-2	260	9	2	1	-2
O=[N+]([O-])c1ccc(N/N=C/c2ccccc2)c(F)c1	1	201	26	-12	36*	3
SMILES	AHR activator	Mot1-301 SUMO	AI-2 QS modul	H9c2 protect	NR3A LBD binder	NTR1 ag
Cc1ccc(NC(=O)Cn2nnc(-c3ccccc3NC(=O)c3cccs3)n2)cc1	24	3	3	-4	20*	6
CN(C)c1ccc(-c2nnc(-c3cccs3)o2)cc1	-1	14	-6	-17	0	2
O=c1cc(-c2ccc(F)cc2)oc2ccccc12	71*	.	20	35	1	-1
COc1cccc(C(=O)CSc2nnc(-c3cc(OC)c(OC)c(OC)c3)o2)c1	0	5	6	58*	3	0
O=C(c1cccc(F)c1F)N1CCCc2ccccc21	51*	-14	14	1	-1	0
O=C(N/N=C/c1ccc(O)cc1)c1cncc(Br)c1	19	21	17	3	-1	-1
C=C1C2=C(C(=O)N1OC)[C@@H](O)[C@@](C)(O)[C@@H](CCCCC)O2	.	.	.	-2	.	.
CCCOc1ccc2ccccc2c1/C=C1\SC(=O)NC1=O	10	-11	14	-15	-8	1
OC(c1cccc(F)c1)c1ncc(-c2ccc(C(F)(F)F)cc2)[nH]1 (stereo not drawn)	.	.	.	-10	.	.
CCOC(=O)c1nc2sc3c(c2c(=O)[nH]1)CCC(C)C3 (stereo not drawn)	2	402	-4	-11	1	1
CSc1ncccc1C(=O)Nc1nccs1	22	46	9	-2	1	5
Oc1ccc(O)c(/C(=N/Nc2ccccc2)c2ccccc2)c1	2	3	-28	.	.	2
O=C(c1ccc(COc2ccc(Cl)cc2Cl)o1)N1CCCC1	.	72	37	-1	-2	5
Cc1ccc(C(=O)c2coc3c2C(=O)C(=O)c2ccccc2-3)cc1	50*	3	-3	-21	1	5
CS(=O)(=O)N(CC(=O)Nc1ccccc1Br)Cc1ccccc1	0	6	20	-1	-1	1
CC(=O)c1c(C)[nH]c(C(=O)CSc2nc3ccc(C)cc3[nH]2)c1C	70*	6	11	13	-3	3
O=C(Nc1ccc(OCc2ccccc2)cc1)c1cccc([N+](=O)[O-])c1	10	21	21	2	27*	-1
Oc1c(Cl)cc(Cl)cc1C=Nc1cc(C(F)(F)F)ccc1N1CCc2ccccc2C1	68*	43	15	-21	1	11
CN1CCN(S(=O)(=O)c2ccc(NC(=O)Nc3cccc(Cl)c3)cc2)CC1	6	7	22	-10	14*	2
Cc1cc(NC(=O)CCC(=O)N(Cc2ccco2)C2(C(=O)NC3CCCCC3)CCCC(C)C2)no1 (stereo not drawn)	0	-1	16	-2	0	-1
CCOC(=O)CC(=O)CSc1nc(-c2ccc3c(c2)OCO3)cc(C(F)(F)F)c1C#N	60*	8	5	-4	1	2
